# Compound activity (PubChem BioAssay)
# An excerpt weighted towards active compounds, which were near 9.2% of everything screened.
# ALDH1A1 inh – blocks purified human ALDH1A1 activity | Purified ALDH1A1, NADH fluorescence, propionaldehyde substrate | 220,000 compounds, 7.3% hits | P00352 | Potency, µM (series often up to 75.3 µM), actives largely listed as inhibitors
# Target sequence (P00352 whole entry, looked up): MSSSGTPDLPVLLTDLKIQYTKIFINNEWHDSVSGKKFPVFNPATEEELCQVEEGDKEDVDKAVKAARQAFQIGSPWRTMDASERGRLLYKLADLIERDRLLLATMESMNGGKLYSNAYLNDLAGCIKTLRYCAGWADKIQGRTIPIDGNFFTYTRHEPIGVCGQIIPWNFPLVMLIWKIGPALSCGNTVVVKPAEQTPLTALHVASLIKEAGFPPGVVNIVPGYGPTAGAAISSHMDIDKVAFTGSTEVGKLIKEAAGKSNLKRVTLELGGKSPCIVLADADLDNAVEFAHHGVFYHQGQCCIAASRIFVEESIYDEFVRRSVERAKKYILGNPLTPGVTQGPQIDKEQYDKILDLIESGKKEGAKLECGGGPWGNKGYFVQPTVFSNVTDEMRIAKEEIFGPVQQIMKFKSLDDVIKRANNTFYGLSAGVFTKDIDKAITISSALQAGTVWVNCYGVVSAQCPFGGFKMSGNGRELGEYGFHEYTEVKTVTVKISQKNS
# JMJD2E inh – blocks human JMJD2E demethylase activity; Potency, µM (titrated, usually from 57.1 µM), hits mostly inhibitors; B2RXH2; 230,000 compounds, 1.6% hits; JMJD2E catalytic domain, FDH-coupled NADH fluorescence (FDH is formaldehyde dehydrogenase); note: nearly all actives have a fitted effect of over 50% in size
# HPGD inh – HPGD (human) dehydrogenase inhibition | P15428 | purified HPGD, NADH fluorescence kinetic, PGE2 substrate | Potency, µM, usual class: inhibitors | 150,000 compounds, 4.3% hits
#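 20 nM HPGD preincubated 15 min at room temperature with compound in 50 mM Tris-HCl pH 8, 0.01% Tween 20. Started with 1 mM NAD+ and 30 uM prostaglandin E2; NADH fluorescence (360/450 nm) read 5 times over 30-s intervals, last minus first.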
# HttQ103 aggreg – mutant huntingtin aggregation inhibition. 220,000 compounds, 1.1% hits. Potency, µM (doses to about 46.1 µM), most hits filed as inhibitors. PC12 HttQ103-GFP aggregates, Acumen cytometry, 40 h; active = well fitted curve in the direction sought with a large enough effect; inconclusive = small, poorly fitted or top-dose-only effect, or another doubt; inactive = no such curve, though single readings can be large; an effect the other way counts as inactive or inconclusive; note: nearly all actives have a fitted effect of over 60% in size
#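 Aggregates are detected as GFP objects 1–25 µm with signal 6 STDEV over background in lysates of induced PC12 cells. These carry Huntingtin exon 1 with 103 glutamines fused to GFP under an ecdysone promoter; compounds titrated.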
# LMNA splice mod – modulators of lamin A splicing; AID 1487; 200,000 compounds, 0.01% hits; HeLa LMNA splicing GFP/RFP minigene ratio, 48 h; Potency, µM (doses to about 46.1 µM), actives largely listed as inhibitors; active = well fitted inhibition curve with a large enough effect in the signal ratio, with a control signal flat, not every such curve was filed as active; inconclusive = small, poorly fitted or top-dose-only effect, or effect the other way, or a change in a side signal; the % refers to the signal ratio
#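 S3 HeLa cells stably expressing lamin A-EGFP splicing minigene plus DsRed2, 600 cells/well, 48 h compound exposure at 37C. Laser-scanning cytometry; analysed as GFP (500-530 nm)/RFP (575-640 nm) total intensity ratio; 0.5% DMSO vehicle.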
# HTT ATP protect – Huntington cell model cytoprotection by ATP luminescence; PC12 HTT-Q103 induced, cytoprotection, ATP luminescence, 40 h; Potency, µM (top dose mostly 56.4 µM), actives largely listed as activators; 230,000 compounds, 0.14% hits; AID 1471; active = well fitted curve in the direction sought with a large enough effect; inconclusive = small, poorly fitted or top-dose-only effect, or another doubt; inactive = no such curve, though single readings can be large; an effect the other way counts as inactive or inconclusive; note: nearly all actives have a fitted effect of over 45% in size
#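 PC12 cells with ecdysone-inducible HTT exon 1 Q103-GFP, induced with 100 nM tebufenozide and co-treated with library compounds in a dose series (1536-well, 1500 cells/well). Cytoprotection read as ATP content by ATPlite luminescence.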
# A number is an active result; - = inactive; ? = inconclusive; . = no result shown; ! = not active in a repeat; [ ] = another dose, or the depositor's remark. Unless noted, calls come from the whole dose curve; as a rule, active = well fitted inhibition curve with a large enough effect (not every such curve was filed as active); inconclusive = small, poorly fitted or top-dose-only effect, or another doubt; inactive = no such curve, though single readings can be large or run the other way.
SMILES,ALDH1A1 inh,JMJD2E inh,HPGD inh,HttQ103 aggreg,LMNA splice mod,HTT ATP protect
O=C(Nc1nc(-c2ccncc2)cs1)C1c2ccccc2Oc2ccccc21,-,-,-,-,?,-[10 µM]
Cn1c(-c2ccco2)n[nH]c1=S,-,?,.,-,.,.
CCN(CC)C(=O)c1oc2ccc(S(=O)(=O)N3CCCCCC3)cc2c1C,-,-,-,10µM,?,-
O=C(Cn1cncn1)N/N=C/c1cc([N+](=O)[O-])ccc1O,.,25µM,.,-[9.22 µM],.,-[10 µM]
Cc1[nH]n(-c2cccc3ccccc23)c(=O)c1/C=N/NC(=O)c1cccc([N+](=O)[O-])c1,-,?,-,10µM,-,-[10 µM]
O=C(Nc1ccc(O)cc1C(=O)O)c1ccc2c(c1)C(=O)N(Cc1ccco1)C2=O,5.62µM,-,-,-,-,-[0.074 µM]
NC(=S)NCCCC(N)C(=O)O (stereo not given),2.5µM,-,-,.,-,.
Cc1cc2nnc(SCC(=O)OC(C)C)n2c2ccccc12,?,?,-,3.98µM,-,-[10 µM]
CCOC(=O)C1CCCN(S(=O)(=O)c2cc3c4c(c2)CC(=O)N4CCC3)C1 (stereo not given),.,.,.,.,-,.
CC(C)CCn1c(Sc2nc3ccccc3o2)nc2c1c(=O)[nH]c(=O)n2C,11µM,-,-,-,?,-[10 µM]
CS(=O)(=O)c1ccc(S(=O)CC(=O)Oc2ccc(Cl)cc2)c([N+](=O)[O-])c1 (stereo not given),?,3.2µM,.,-,.,?
C[n+]1cccc2ccc3c(c21)OC(N)=C(C#N)C3c1ccccc1 (stereo not given),.,15.8µM,.,?,.,-[10 µM]
CCN(C(=O)CSc1nnc(-c2ccccc2)n1C)C1CCS(=O)(=O)C1 (stereo not given),-,-,.,-,.,-
O=C1COC(c2ccccc2O)=NN1CCCN1CCCC1,-[13.5 µM],.,-,.,.,-[10 µM]
COC(=O)c1cc(OC)c(OC)cc1NC(=O)c1cccc(OC)c1OC,?,-,.,-,-,-[10 µM]
O=C(CS(=O)Cc1ccco1)NCC=CCOc1cc(CN2CCCCC2)ccn1 (stereo not given),.,.,.,-,.,-
Cc1c(N=NC2=C(O)CCCC2=O)c(=O)n(-c2ccccc2)n1C,13µM,-,.,-,.,-[10 µM]
CCOC(=O)N1CCN(C(=O)c2ccc(CNS(=O)(=O)c3ccc(OC)cc3)cc2)CC1,-,-,-,-,-,-
Cc1ccc2[nH]c3nc(CCCn4ccnc4-c4ccccc4)nnc3c2c1,-[13.5 µM],.,.,.,.,1µM
CC(=O)OCC(=O)NCC(=O)c1c[nH]c2ccccc12,-,-,16µM,-,-,.
Cc1nn(C)c(C)c1CN(Cc1nc(CCC(C)C)no1)C(C)C,-,-,.,-[9.22 µM],-,-[10 µM]
COc1cccc(CNc2cc(C)nc3nc(-c4ccc(C)cc4)nn23)c1,.,.,.,.,-,.
COc1ccc(Cc2nnc(N)s2)cc1OC,28µM,-,32µM,-,-,-[1.9 µM]
O=C1CCc2cc(OCCCCc3nnnn3C3CCCCC3)ccc2N1,25.1µM!,-,-,-,?,-
COC(=O)C1=C(C(=O)OC)[C@@H]2N(C)c3ccccc3[C@@]23C[C@@H](C(=O)OC)N(S(=O)(=O)c2c(C)noc2C)C3=N1,-[13.5 µM],-[11.4 µM],-,.,-[9.22 µM],?
SMILES,ALDH1A1 inh,JMJD2E inh,HPGD inh,HttQ103 aggreg,LMNA splice mod,HTT ATP protect
CCn1c(C)cc(/C=C2\NC(=O)N(CC(=O)Nc3cccc(C)c3)C2=O)c1C,?,?,?,-,-,-
COc1ccc(C(=O)N2CCC3(CC2)CN(c2ccccn2)C3)cc1,?,.,?,.,.,-
C=CCN1C(=CCO)[C@H]2C[C@H]3[C@@H]1CC[C@@]31c3ccccc3N3C=C4[C@@H]5N(/C=C/2[C@H]31)c1ccccc1[C@]51CC[C@H]2[C@H]1C[C@@H]4/C(=C/CO)N2CC=C,-,-,-,-,?,-
COc1ccc(C)cc1-n1nnnc1SCC(=O)Nc1cc(C)on1,2µM,-,-,-,-,-[1.9 µM]
COc1cc(C2C(=O)N(C3CCCCC3)CC(=O)N2C2CCCCC2)ccc1OC(C)C (stereo not given),.,.,.,.,-,.
Cc1nn(-c2ccccc2)c(Cl)c1C(=O)Nc1nnc(C2CCCCC2)s1,3.98µM,-,-,-,?,-
CN(C)C(=O)c1ccc(-c2nccc(N(C)Cc3ccco3)n2)cc1,?,.,.,.,-,-
CCOc1ccc(NS(=O)(=O)c2ccc3[nH]cc(C(=O)N(C)Cc4ccccc4)c(=O)c3c2)cc1,.,.,.,.,-,.
O=[N+]([O-])c1ccc(/C=N/n2cnc3ccccc32)s1,-,-,-,15.8µM,?,.
Nc1cnn(Cc2ccccc2F)c1,14µM,-,.,-,-,-[10 µM]
O=C(CCn1nc(-c2ccccc2)c2ccccc2c1=O)N1CCN(c2ccccc2)CC1,22µM,-,-,-,-,-[0.074 µM]
COC(=O)C1=C(C)NC(C)=C(C(=O)OC)C1c1ccc(N(C)C)cc1,-,-,-,-,-,-
O=C(COC(=O)C1CC(O)CN1S(=O)(=O)c1ccc(Cl)cc1)c1ccccc1Cl (stereo not given),18µM,-,-,-,-,-[0.074 µM]
O=C(N/N=C/C=C/c1ccco1)c1cnccn1,3.16µM,-,.,-[9.22 µM],.,-[10 µM]
O=C(CSc1ccc(C(F)(F)F)cc1[N+](=O)[O-])Nc1ccc2ccccc2c1,5.6µM,-,-,?,-,.
Nc1nnc(Cc2ccc(F)cc2)s1,.,-,.,-[9.22 µM],.,-[10 µM]
CC(C)CCN1CN(S(=O)(=O)c2cccs2)c2nc3ccccc3nc21,28.2µM,?,-,-,-,-
N#C/C(=C\c1ccc(O)c(O)c1)C(=O)N1CCCC1,?,14µM,.,-,?,-
Cc1cc(C)n(/N=C/c2ccc(C(C)C)cc2)c(=O)c1C#N,?,-,-,-,-,.
COC(=O)[C@@]1(Cc2ccccc2)[C@H]2c3cc(C(=O)N(C)C)n(Cc4cc(F)c(F)c(F)c4)c3C[C@H]2CN1C(=O)c1ccccc1,-,?,-,.,.,-
O=C(CCc1cnccn1)NC1CCCc2c1cnn2-c1ccc(F)cc1F (stereo not given),-,-,.,-[9.22 µM],-,-[10 µM]
O=C1CS/C(=N\N=C\c2ccco2)N1c1ccccc1,.,-,.,-[9.22 µM],.,-[10 µM]
O=C(c1ccco1)N1CCC[C@@]2(CCN(c3cccc(-c4ccccc4)c3)C2)C1,?,.,-,.,.,-
Cc1ccc(C(=O)OCC(=O)c2c[nH]c3ccccc23)cc1,-,-,-,-,-,-[0.074 µM]
S=c1[nH]nc(-c2ccc3ccccc3n2)n1-c1ccc2ncccc2c1,-,-,13µM,-,-,.
Cc1ccc2c(CN3CCN(S(=O)(=O)c4ccc5c(c4)OCCO5)CC3)cc(=O)oc2c1C,-,-,-,-,?,-
O=C1CC(N2CCN(c3ccccc3Cl)CC2)C(=O)N1c1ccccc1 (stereo not given),25µM,-,-,-,-,-[0.074 µM]
CCc1ccc(C2CC(=O)N(c3cccc(F)c3)C3=C2C(=O)OC3)cc1 (stereo not given),-,-,.,-,-[9.22 µM],-
